In PubChem BioAssay (Tox21) one finds Potency and outcome data, which are given here for 8 compounds.

Inconclusive results are not listed. A structure can be active in one record and inactive in another. The source made the active and inactive calls. Unless noted, the call rests on the fitted dose curve; in most records, active means well fitted curve in the direction sought with a large enough effect in the repeat runs; inconclusive means weak or mixed curves; inactive means no such curve, though single readings can be large; an effect the other way counts as inactive or inconclusive.

A short description of test [1]: qHTS assay to identify small molecule agonists of the peroxisome proliferator-activated receptor delta (PPARd) signaling pathway - cell viability counter screen (AID 743211). Further: nearly all actives have a fitted effect of over 55% in size. Further: potency means the concentration at half of the fitted maximal effect. In a few lines:
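Multiplexed format: after the 2 h room-temperature LiveBLAzer B/G FRET step, CellTiter-Glo was added to the same wells. Luminescence after 30 min gave cell viability; compound exposure was 17 h at 37C.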

Test [2] addresses Peroxisome proliferator-activated receptor delta (Homo sapiens) (UniProt Q03181). As to the kind of experiment: qHTS assay to identify small molecule agonists of the peroxisome proliferator-activated receptor delta (PPARd) signaling pathway (AID 743212; calls by dose curve). In a few lines:
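HEK293H UAS-bla reporter cells, human PPARd system; compounds delivered in DMSO after 5 h plating, then at 37 C. Beta-lactamase FRET read, 2 h RT substrate step.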

Test [3] can be described thus: qHTS assay to identify small molecule antagonists of the peroxisome proliferator-activated receptor delta (PPARd) signaling pathway - cell viability counter screen (AID 743213). Further: nearly all actives have a fitted effect of over 50% in size. In a few lines:
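In this counter screen, HEK293H cells carrying a UAS-beta-lactamase reporter are co-treated with test compounds and 300 nM L165041 (final) for 17 h at 37 C; cell viability is quantified by CellTiter-Glo luminescence.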
In general terms: Quantitative high-throughput screening tests each substance at several concentrations.

The target in test [4] is Peroxisome proliferator-activated receptor delta (Homo sapiens) (UniProt Q03181). As to the kind of experiment: qHTS assay to identify small molecule antagonists of the peroxisome proliferator-activated receptor delta (PPARd) signaling pathway (AID 743215; active means well fitted inhibition curve with a large enough effect in the signal ratio in the repeat runs, not every such curve was filed as active; the % refers to the signal ratio;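 further: cells stimulated with agonist L165041 at 300 nM final during compound exposure; series mostly up to about 62 µM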). In a few lines: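 With L165041 present at 300 nM final, compounds were incubated 17 h at 37 C on PPARd UAS-bla HEK293H cells. A FRET-based beta-lactamase substrate was then applied for 2 h at room temperature and fluorescence intensity recorded.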

In test [5] the target is Bile acid receptor (Homo sapiens) (UniProt Q96RI1). As to the kind of experiment: qHTS assay to identify small molecule antagonists of the farnesoid-X-receptor (FXR) signaling pathway (AID 743217; active means well fitted inhibition curve with a large enough effect in the signal ratio in the repeat runs, not every such curve was filed as active; the % refers to the signal ratio). In a few lines:
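In this cell-based antagonist screen, inhibition of CDCA-driven (50 uM final) UAS-beta-lactamase expression in HEK 293T cells was measured by FRET fluorescence following 16 h compound exposure at 37 °C.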

The target is the same in test [6]. Description: qHTS assay to identify small molecule agonists of the farnesoid-X-receptor (FXR) signaling pathway (AID 743220; active means well fitted activation curve with a large enough effect in the signal ratio in the repeat runs, not every such curve was filed as active; the % refers to the signal ratio). The method, boiled down: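 Beta-lactamase reporter under UAS control in GeneBLAzer FXR HEK 293T cells (5000/well) measured with LiveBLAzer FRET substrate after 2 h at room temperature. Compound exposure lasted 16 h at 37C.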
The nature of test [7]: qHTS assay to identify small molecule antagonists of the farnesoid-X-receptor (FXR) signaling pathway - cell viability counter screen (AID 743221; active means well fitted cell-killing curve with a large enough effect in the repeat runs, not every such curve was filed as active; further: nearly all actives have a fitted effect of over 50% in size). In a few lines:
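CellTiter-Glo, 30 min RT, luminescence; same wells as the LiveBLAzer FRET read. Cells: FXR-UAS-bla HEK 293T. Treatment: compound with chenodeoxycholic acid 50 uM final, 16 h at 37 C.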

Test [8] deals with Vitamin D3 receptor (Homo sapiens) (UniProt P11473). As to the kind of experiment: qHTS assay to identify small molecule agonists of the vitamin D receptor (VDR) signaling pathway (AID 743222; calls by dose curve). In a few lines:
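VDR-bla cells were seeded, left 4 h, treated with compounds in DMSO for 16 h, incubated 2 h at RT with B/G FRET substrate, and read for fluorescence.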

Test [9] can be described thus: qHTS assay to identify small molecule agonists of the vitamin D receptor (VDR) signaling pathway - cell viability counter screen (AID 743224). Further: series mostly up to about 63 µM; nearly all actives have a fitted effect of over 50% in size. The method, boiled down: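 Here cell health was gauged by luminescent ATP detection (CellTiter-Glo, 30 min RT) in VDR-bla cells that had been incubated with test compounds for 16 h at 37C and 5% CO2.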
The nature of test [10]: qHTS assay to identify small molecule antagonists of the vitamin D receptor (VDR) signaling pathway - cell viability counter screen (AID 743225). Further: nearly all actives have a fitted effect of over 50% in size. In a few lines: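 Cytotoxicity toward the VDR-bla HEK 293T line was scored by ATP-based CellTiter-Glo luminescence, read in the wells already used for the beta-lactamase readout after 16 h compound treatment under 3 nM 1-alpha,25-dihydroxyvitamin D3 stimulation.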

Test [11] in a line: qHTS assay to identify small molecule agonists of the NFkB signaling pathway (AID 1159509; active means well fitted curve in the direction sought with a large enough effect in the signal ratio in the repeat runs, not every such curve was filed as active; the % refers to the signal ratio; further: series mostly up to about 61 µM). In a few lines: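 After overnight attachment, reporter cells received test compounds, DMSO or positive controls and were incubated 5 hr at 37 C. FRET substrate was then added for 1.5 hr at room temperature before dual-emission fluorescence reading.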
The nature of test [12]: qHTS assay to identify small molecule agonists of the NFkB signaling pathway - cell viability counter screen (AID 1159515; calls by dose curve; further: series mostly up to about 61 µM; nearly all actives have a fitted effect of over 55% in size). The method, boiled down:
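5 hr compound treatment of NFkB-bla ME-180 cells (2,000/well, seeded overnight beforehand), followed by reporter substrate for 1.5 hr. CellTiter-Glo added afterward; luminescence after 30 min RT.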

A short description of test [13]: qHTS assay to identify small molecule agonists of the endoplasmic reticulum stress response signaling pathway (AID 1159516; active means well fitted activation curve with a large enough effect in the signal ratio in the repeat runs, not every such curve was filed as active; the % refers to the signal ratio). In a few lines: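 Reporter HeLa cells (ESRE-beta-lactamase) underwent 5 hr compound incubation at 37 C and 5% CO2 in quantitative HTS format. Detection followed 2 hr of FRET substrate loading at room temperature.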
Test [14] in a line: qHTS assay to identify small molecule agonists of the endoplasmic reticulum stress response signaling pathway - cell viability counter screen (AID 1159517; calls by dose curve). In a few lines:
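Cells, HeLa ESRE-bla; density, 1,500/well; dosing, 5 hr at 37 C, 5% CO2; readout, CellTiter-Glo luminescence after 30 min RT.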

The nature of test [15]: qHTS assay to identify small molecule antagonists of the retinoid-related orphan receptor gamma (ROR-gamma) signaling pathway - cell viability counter screen (AID 1159520). Further: nearly all actives have a fitted effect of over 50% in size. In a few lines: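 Cytotoxicity was read from cellular ATP (CellTiter-Glo luminescence) after 16 hr at 37 C with 1 uM doxycycline induction. The inducer was added 2 hr after compound transfer to Tet-on ROR gamma CHO cells.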

In test [16] the target is Nuclear receptor ROR-gamma (Homo sapiens) (UniProt P51449). As to the kind of experiment: qHTS assay to identify small molecule antagonists of the retinoid-related orphan receptor gamma (ROR-gamma) signaling pathway (AID 1159521; further: nearly all actives have a fitted effect of over 50% in size; further: potency means the concentration at half of the fitted maximal effect). In a few lines:
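Readout: ONE-Glo luciferase luminescence, 30 min at room temperature. System: Tet-on RORγ CHO, RORE-LUC. Sequence: compound 2 h, doxycycline 1 uM final, 16 h at 37 C.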

Test [17] in a line: qHTS assay to identify small molecule agonists of the AP-1 signaling pathway - cell viability counter screen (AID 1159525; calls by dose curve; further: nearly all actives have a fitted effect of over 55% in size). In a few lines:
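Luminescent ATP readout (Cell Titer Glo, 30 min RT), normalised to DMSO and tetra n-octyl ammonium bromide controls. Cells were ME-180 AP-1-bla in 0.5% dialyzed FBS Opti-MEM, with a 5 h, 37 °C compound exposure.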

The nature of test [18]: qHTS assay to identify small molecule agonists of the AP-1 signaling pathway (AID 1159526; calls by dose curve).
Test [19] has as its target Vitamin D3 receptor (Homo sapiens) (UniProt P11473). As to the kind of experiment: qHTS assay to identify small molecule antagonists of the vitamin D receptor (VDR) signaling pathway (AID 743223; active means well fitted inhibition curve with a large enough effect in the signal ratio in the repeat runs, not every such curve was filed as active; the % refers to the signal ratio). The method, boiled down:
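After VDR-bla cells are plated and left 4 h at 37C, DMSO-dissolved compounds and 3 nM (final) calcitriol agonist are added. Incubation continues 16 h at 37C; FRET beta-lactamase substrate then develops 2 h at room temperature.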

Test [20] is described as follows: qHTS assay to identify small molecule agonists of the farnesoid-X-receptor (FXR) signaling pathway - cell viability counter screen (AID 743218). Further: nearly all actives have a fitted effect of over 45% in size. In a few lines:
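After 16 h at 37 C with test compounds, FXR-bla HEK 293T cells were given LiveBLAzer B/G substrate for 2 h at RT and then CellTiter-Glo; luminescence was taken after 30 min.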

Sequence of Vitamin D3 receptor (Homo sapiens) (P11473 whole entry, looked up): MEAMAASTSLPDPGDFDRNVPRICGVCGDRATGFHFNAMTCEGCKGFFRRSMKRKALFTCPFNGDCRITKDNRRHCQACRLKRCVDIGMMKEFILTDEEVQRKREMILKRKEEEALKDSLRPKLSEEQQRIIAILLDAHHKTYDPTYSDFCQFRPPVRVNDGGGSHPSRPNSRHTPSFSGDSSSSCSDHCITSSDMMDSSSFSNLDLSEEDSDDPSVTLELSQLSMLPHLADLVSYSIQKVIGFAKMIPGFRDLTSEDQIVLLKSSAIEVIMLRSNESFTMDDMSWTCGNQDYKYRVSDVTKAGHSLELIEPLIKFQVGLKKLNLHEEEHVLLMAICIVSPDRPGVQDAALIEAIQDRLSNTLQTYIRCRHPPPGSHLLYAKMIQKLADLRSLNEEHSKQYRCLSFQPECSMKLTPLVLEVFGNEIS
Sequence of Bile acid receptor (Homo sapiens) (Q96RI1 whole entry, looked up): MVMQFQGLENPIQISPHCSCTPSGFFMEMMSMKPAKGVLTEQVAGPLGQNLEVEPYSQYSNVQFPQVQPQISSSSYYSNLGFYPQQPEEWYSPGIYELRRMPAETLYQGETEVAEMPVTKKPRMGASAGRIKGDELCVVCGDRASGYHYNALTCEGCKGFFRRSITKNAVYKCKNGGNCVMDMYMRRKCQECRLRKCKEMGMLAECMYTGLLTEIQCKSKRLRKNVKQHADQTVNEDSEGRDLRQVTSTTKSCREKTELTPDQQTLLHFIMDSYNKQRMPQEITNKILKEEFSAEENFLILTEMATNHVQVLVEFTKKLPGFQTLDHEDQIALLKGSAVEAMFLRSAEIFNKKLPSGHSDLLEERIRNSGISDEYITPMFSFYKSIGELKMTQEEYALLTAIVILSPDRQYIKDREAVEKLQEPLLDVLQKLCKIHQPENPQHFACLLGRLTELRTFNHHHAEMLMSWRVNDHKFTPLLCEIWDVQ
Sequence of Peroxisome proliferator-activated receptor delta (Homo sapiens) (Q03181 whole entry, looked up): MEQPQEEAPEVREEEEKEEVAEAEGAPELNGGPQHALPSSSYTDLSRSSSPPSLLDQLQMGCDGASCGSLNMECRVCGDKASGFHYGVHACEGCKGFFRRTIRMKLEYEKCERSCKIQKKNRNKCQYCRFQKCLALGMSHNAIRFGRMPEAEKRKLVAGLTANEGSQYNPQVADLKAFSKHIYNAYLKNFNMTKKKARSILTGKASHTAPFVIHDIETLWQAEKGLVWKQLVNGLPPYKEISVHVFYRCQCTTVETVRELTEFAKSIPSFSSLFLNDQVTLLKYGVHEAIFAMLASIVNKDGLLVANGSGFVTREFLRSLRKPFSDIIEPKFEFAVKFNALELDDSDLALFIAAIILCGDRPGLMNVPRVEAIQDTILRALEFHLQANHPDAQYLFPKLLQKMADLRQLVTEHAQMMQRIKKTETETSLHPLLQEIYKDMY

Turning to `COP(=S)(OC)Oc1ccc([N+](=O)[O-])cc1`, the Potency entry in test [1], in [2], in test [3], in test [4], in [5] and in test [7] was “inactive” each time. The Potency entry in test [9], in test [10], in [12], in [14], in test [15] and in test [16] was “inactive” each time. In [17], the Potency entry was “inactive”. Moreover, the compound was classed as inactive in test [6], in test [8], in test [11], in [13] and in test [18].
With `CCN(CC)C(=O)/C(Cl)=C(\C)OP(=O)(OC)OC`, the Potency result in test [1], in [2], in [3], in [4], in test [7] and in [9] was “inactive” throughout. Besides, the Potency entry in [10], in test [12], in test [14], in [15], in test [16] and in [17] was “inactive” in each case. Also, the call in [8], in test [19], in [11], in [13] and in [18] was inactive.
For the compound `Cc1c(COC(=O)[C@@H]2[C@H](/C=C(\Cl)C(F)(F)F)C2(C)C)cccc1-c1ccccc1`, the Potency entry in [1], in test [2], in test [3], in [7], in test [9] and in test [10] was “inactive” each time. In addition, the Potency result in test [12], in test [14], in [15] and in [17] was “inactive” in each case. In addition, the outcome in [6], in test [8], in test [19], in test [11], in test [13] and in test [18] was inactive. The Potency in [16] is 23.8 µM (active) and inactive.
`Nc1ccc(-c2ccccc2)cc1`: the Potency result in test [1], in [2], in test [3], in test [4], in test [7] and in test [9] was “inactive” throughout. Further, the Potency result in [12], in test [14], in test [15], in test [16] and in test [17] was “inactive” each time. For the same compound, the outcome in [8], in [19], in [11], in test [13] and in test [18] was inactive.
For `CN(C)C(=O)Nc1ccc(Cl)cc1`, the Potency result in test [1], in test [2], in [3], in test [4], in test [5] and in test [7] was “inactive” throughout. In addition, the Potency result in test [9], in test [10], in [12], in test [14], in test [15] and in [16] was “inactive” in each case. Besides, the Potency entry in test [17] was “inactive”. The compound was classed as inactive in test [6], in test [8], in test [19], in test [11], in test [13] and in test [18].
`Brc1ccc(Oc2cc(Br)c(Br)cc2Br)c(Br)c1`: in [1], the Potency was 22 µM (active). For the same compound, the Potency result in test [2], in test [3], in test [4], in test [20], in test [7] and in [9] was “inactive” each time. The Potency entry in test [10], in test [12], in test [14], in test [15], in test [16] and in test [17] was “inactive” each time. Further, the call in test [6], in [8], in test [19], in test [11], in test [13] and in [18] was inactive.
Turning to `CCCCCCCCOC(=O)c1ccccc1C(=O)OCCCCCCCC`, the Potency result in test [1], in test [2], in test [3], in test [4], in [5] and in test [7] was “inactive” each time. Moreover, the Potency entry in test [9], in test [10], in [12], in test [14], in test [15] and in test [16] was “inactive” each time. Besides, the Potency result in test [17] was “inactive”. The outcome in [6], in test [8], in test [19], in [11], in [13] and in [18] was inactive.
Turning to `CCC(C)(C)c1ccc(O)cc1`, the Potency in test [1] is 49.5 µM (active) and inactive. Also, the Potency result in [3], in test [5], in [20], in [7], in test [9] and in test [12] was “inactive” throughout. Also, the Potency entry in test [14], in [15], in test [16] and in test [17] was “inactive” in each case. Also, the result in test [6], in [8], in test [19], in [11], in test [13] and in [18] was inactive.
